Test results taken from PubChem BioAssay AID1159580 (chemical genetic matrix, 2015).
Several values for one entry are separate records, joined by “and”; a condition that tells them apart may be missing. Equal values may be shown once. Screen size: about 5,500 compounds; about 2,000 (36%) were called active. Another 18% or so got no clear call; they are omitted. Cut-off read from the data, not from the text of the source: active = normalized growth mostly below about 0.91 (no sharp cut-off); inconclusive = no clear call, values can overlap the other calls; inactive = mostly above about 0.92. This is one part of the list.

Experiment: chemical genetic growth profiling, strain panel (AID 1159580);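 note: tested at 20 µM; growth read once vehicle control cultures reached saturation at 30 °C; 1 = growth at the plate median or of vehicle wells; lower values mean less growth of the strain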
Settings: S. cerevisiae deletion strains, growth OD

Measured: normalized growth

CN(C)CCc1c[nH]c2ccc(CS(=O)(=O)N3CCCC3)cc12
active: locus YDR159W, strain sac3, hits give low values 0.831
inactive: locus YAL013W, strain DEP1, hits give low values 0.991 | locus YAL021C, strain ccr4, hits give low values 0.991 | locus YAL026C, strain drs2, hits give low values 0.976 | locus YAL030W, strain snc1, hits give low values 1.01 | locus YBL061C, strain skt5, hits give low values 1.01 | locus YBR009C, strain hhf1, hits give low values 0.925 | locus YBR021W, strain FUR4, hits give low values 1 | locus YBR023C, strain chs3, hits give low values 0.997 | locus YBR171W, strain sec66, hits give low values 1 | locus YBR229C, strain ROT2, hits give low values 0.995 | locus YBR231C, strain swc5, hits give low values 0.993 | locus YBR279W, strain paf1, hits give low values 0.986 | locus YCL011C, strain gbp2, hits give low values 0.982 | locus YCL016C, strain dcc1, hits give low values 1.02 | locus YCL029C, strain bik1, hits give low values 0.981 | locus YCL069W, strain vba3, hits give low values 0.977 | locus YCR088W, strain abp1, hits give low values 0.986 | locus YDL005C, strain med2, hits give low values 1.01 | locus YDL035C, strain GPR1, hits give low values 1.01 | locus YDL040C, strain nat1, hits give low values 0.99 | locus YDL074C, strain BRE1, hits give low values 1.05 | locus YDL101C, strain DUN1, hits give low values 0.987 | locus YDL134C, strain PPH21, hits give low values 0.99 | locus YDL185W, strain tfp1, hits give low values 0.979 | locus YDL192W, strain arf1, hits give low values 0.991 | locus YDR001C, strain nth1, hits give low values 0.98 | locus YDR069C, strain doa4, hits give low values 0.992 | locus YDR101C, strain arx1, hits give low values 0.986 | locus YDR137W, strain rgp1, hits give low values 0.986 | locus YDR150W, strain NUM1, hits give low values 0.999 | locus YDR162C, strain NBP2, hits give low values 1.01 | locus YDR195W, strain ref2 0.937 | locus YDR297W, strain sur2, hits give low values 0.996 | locus YDR318W, strain mcm21, hits give low values 0.996 | locus YDR334W, strain swr1, hits give low values 0.949 | locus YDR335W, strain msn5, hits give low values 0.982 | locus YDR388W, hits give low values 0.988 | locus YDR392W, strain spt3, hits give low values 0.972 | locus YDR502C, strain sam2, hits give low values 0.989 | locus YEL003W, strain gim4, hits give low values 0.977 | locus YEL037C, strain rad23, hits give low values 0.976 | locus YEL061C, strain CIN8 (second series), hits give low values 0.958 | locus YEL061C, strain CIN8, hits give low values 1 | locus YER015W, strain faa2, hits give low values 0.993 | locus YER016W, strain bim1, hits give low values 1.05 | locus YER110C, hits give low values 0.99 | locus YER111C, strain swi4, hits give low values 0.998 | locus YER155C, strain BEM2 (second series), hits give low values 1.02 | locus YER155C, strain BEM2, hits give low values 1.02 | locus YER167W, strain BCK2, hits give low values 0.992 | locus YFR010W, strain ubp6, hits give low values 0.947 | locus YGL078C, strain dbp3, hits give low values 0.985 | locus YGL086W, strain mad1, hits give low values 0.988 | locus YGL167C, strain pmr1, hits give low values 0.983 | locus YGL173C, strain kem1, hits give low values 0.958 | locus YGL227W, strain vid30, hits give low values 0.966 | locus YGL240W, strain doc1, hits give low values 0.926 | locus YGL248W, strain PDE1, hits give low values 0.993 | locus YGL253W, strain hxk2, hits give low values 1 | locus YGR078C, strain PAC10, hits give low values 1.01 | locus YGR135W, strain pre9, hits give low values 0.999 | locus YGR229C, strain SMI1, hits give low values 1.01 | locus YGR252W, strain gcn5, hits give low values 1.03 | locus YHR013C, strain ard1, hits give low values 1.02 | locus YHR027C, strain rpn1, hits give low values 0.984 | locus YHR030C, strain SLT2, hits give low values 0.995 and 0.96 | locus YHR079C, strain IRE1 (second series), hits give low values 0.981 | locus YHR079C, strain IRE1, hits give low values 0.984 | locus YHR094C, strain hxt1, hits give low values 0.987 | locus YHR129C, strain ARP1, hits give low values 0.981 | locus YHR142W, strain chs7, hits give low values 0.976 | locus YHR200W, strain rpn10, hits give low values 0.991 | locus YIL066C, strain RNR3, hits give low values 0.998 | locus YIL073C, strain SPO22, hits give low values 0.999 | locus YIL125W, strain kgd1, hits give low values 0.994 | locus YIR030C, strain dcg1, hits give low values 0.983 | locus YJL092W, strain hpr5, hits give low values 0.99 | locus YJL095W, strain BCK1 (second series), hits give low values 0.991 | locus YJL095W, strain BCK1, hits give low values 0.984 and 0.977 | locus YJL115W, strain asf1, hits give low values 0.987 | locus YJL129C, strain trk1, hits give low values 0.994 | locus YJL134W, strain LCB3, hits give low values 0.991 | locus YJL154C, strain vps35, hits give low values 0.978 | locus YJL164C, strain tpk1, hits give low values 0.99 | locus YJL166W, strain qcr8, hits give low values 0.986 | locus YJL168C, strain set2, hits give low values 0.987 | locus YJL187C, strain SWE1 (second series), hits give low values 0.986 | locus YJL187C, strain SWE1, hits give low values 1.01 | locus YJR043C, strain POL32, hits give low values 0.994 | locus YJR066W, strain TOR1, hits give low values 0.925
